The values that follow come from PubChem BioAssay (NCATS).

Assay [1] can be described thus: qHTS Screen of the MIPE 4.0 Collection Against Ewings Sarcoma (TC32) (AID 1259256). Also: nearly all actives have a fitted effect of over 45% in size. Summed up:
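Log-phase cells in RPMI with 5% FBS attached for 4 h, then received compounds as a titration for 48 h at 37C, 5% CO2. Viability was read by CellTiter-Glo luminescence and normalized to DMSO and no-cell wells.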
On the technique in general: qHTS replaces the single test concentration by a dilution series.

Assay [2] is described as follows: P-glycoprotein substrates identified in KB-8-5-11 adenocarcinoma cell line, qHTS therapeutic library screen (AID 1346987). Also: nearly all actives have a fitted effect of over 65% in size. Summed up: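 Luminescence from CellTiter-Glo, read 5 min after addition, quantified survival of KB-8-5-11 (P-gp-overexpressing) cells exposed to compounds for 72 h. AC50 was derived from concentration-response curves.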
Assay [3] in a line: NS1 protein of Zika virus - qHTS assay to identify small molecule inhibitors in human HEK 293 cells (AID 1347053). Also: nearly all actives have a fitted effect of over 55% in size. In short, it runs like this:
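Read-out is a two-antibody TR-FRET for ZIKV NS1, normalized between uninfected cells and infected cells. Compound added 1 h before MR766 infection at MOI 0.5; human HEK 293 cells incubated 24 h, 37 C.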

Assay [4] is described as follows: qHTS of pediatric cancer cell lines to identify multiple opportunities for drug repurposing: Primary screen for DAOY cells (AID 1347090). Also: nearly all actives have a fitted effect of over 55% in size.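 As to activity change, negative = cytotoxic: series mostly up to about 46 µM; plate controls were DMSO for no effect and bortezomib for full effect.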 Summed up: (§1)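 Viability measured as metabolically active cells via CellTiter-Glo luminescence following 48 hours of compound exposure, 11-point dilutions in confirmatory testing. 500-1,000 cells/well plated 5 hours before dosing; controls were DMSO and 2.3 µM bortezomib.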

Assay [5] can be described thus: qHTS of pediatric cancer cell lines to identify multiple opportunities for drug repurposing: Primary screen for SJ-GBM2 cells (AID 1347091).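 As to activity change, negative = cytotoxic: plate controls were DMSO neutral control for no effect and bortezomib for full effect.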 In short, it runs like this:
as §1

Assay [6] can be described thus: qHTS of pediatric cancer cell lines to identify multiple opportunities for drug repurposing: Primary screen for A673 cells (AID 1347092). Also: nearly all actives have a fitted effect of over 45% in size. As to activity change, negative = cytotoxic: % is scaled to controls: 0 for no effect and ±100 for the full control effect. Summed up: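 48 h compound exposure, A673, 500-1,000 cells/well, 37 degrees C/5% CO2. MIPE: 11-point, 0.78 nM-46 µM; NPC: 8-point, 0.59 nM-46 µM (final). Readout CellTiter-Glo luminescence after 15 min RT.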
Assay [7] in a line: qHTS of pediatric cancer cell lines to identify multiple opportunities for drug repurposing: Primary screen for BT-37 cells (AID 1347094).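 As to activity change, negative = cytotoxic: series mostly up to about 57 µM; plate controls were DMSO for no effect and bortezomib for full effect.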 Summed up:
(§2)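 CRCs from 8- or 11-point titrations (lowest final 0.59 nM NPC, 0.78 nM MIPE). Cell viability: CellTiter-Glo after 48 h incubation, 15 min room-temperature development, luminescence imaging.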

Assay [8] can be described thus: qHTS of pediatric cancer cell lines to identify multiple opportunities for drug repurposing: Primary screen for NB-EBc1 cells (AID 1347095).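 As to activity change, negative = cytotoxic: plate controls were DMSO neutral control for no effect and bortezomib for full effect.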 Summed up: as §2
A short description of assay [9]: qHTS of pediatric cancer cell lines to identify multiple opportunities for drug repurposing: Primary screen for Saos-2 cells (AID 1347097). Also: nearly all actives have a fitted effect of over 40% in size. As to activity change, negative = cytotoxic: % is scaled to controls: 0 for no effect and ±100 for the full control effect. Summed up:
as §2

Assay [10] is described as follows: qHTS of pediatric cancer cell lines to identify multiple opportunities for drug repurposing: Primary screen for SK-N-SH cells (AID 1347098). Also: nearly all actives have a fitted effect of over 65% in size.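 As to activity change, negative = cytotoxic: DMSO served as neutral control and bortezomib at 2.3 µM as positive control; % is scaled to controls: 0 for no effect and ±100 for the full control effect.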 Summed up: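 Cells (500-1,000/well) rested 5 h, then received compounds for 48 h; metabolically active cells were measured by CellTiter-Glo luminescence. Final concentrations spanned up to 46 µM (MIPE, 11-point) or 0.59 nM-46 µM (NPC, 8-point) in primary screens, 11-point in follow-ups.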

Assay [11] in a line: qHTS of pediatric cancer cell lines to identify multiple opportunities for drug repurposing: Primary screen for NB1643 cells (AID 1347099). Also: nearly all actives have a fitted effect of over 50% in size.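 As to activity change, negative = cytotoxic: plate controls were DMSO neutral control for no effect and bortezomib positive control for full effect.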 In short, it runs like this: as §2
A short description of assay [12]: qHTS of pediatric cancer cell lines to identify multiple opportunities for drug repurposing: Primary screen for LAN-5 cells (AID 1347100).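 As to activity change, negative = cytotoxic: plate controls were DMSO neutral control for no effect and bortezomib positive control for full effect.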 Summed up: (§3)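 Viability after 48 h compound treatment at 37C, 500-1,000 cells/well, read as ATP luminescence with CellTiter-Glo. Primary screens used 11-point (MIPE, 0.78 nM-46 µM) or 8-point (NPC, 0.59 nM-46 µM) final concentrations; follow-up screens used 11-point dilutions.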

Assay [13] can be described thus: qHTS of pediatric cancer cell lines to identify multiple opportunities for drug repurposing: Primary screen for SK-N-MC cells (AID 1347093).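 As to activity change, negative = cytotoxic: series mostly up to about 46 µM; plate controls were DMSO neutral control for no effect and bortezomib for full effect.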 In short, it runs like this:
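Metabolically active cells were quantified by ATP-dependent luminescence (CellTiter-Glo, 15 min at room temperature) following 48 h treatment. Cells had been plated at 500-1,000 per well and settled for 5 h beforehand.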

The nature of assay [14]: qHTS of pediatric cancer cell lines to identify multiple opportunities for drug repurposing: Primary screen for U-2 OS cells (AID 1347096). Also: nearly all actives have a fitted effect of over 50% in size.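 As to activity change, negative = cytotoxic: plate controls were DMSO wells for no effect and bortezomib positive control wells for full effect.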 Summed up: as §3
The nature of assay [15]: qHTS of pediatric cancer cell lines to identify multiple opportunities for drug repurposing: Primary screen for TC32 cells (AID 1347089). Also: nearly all actives have a fitted effect of over 60% in size. As to activity change, negative = cytotoxic: % is scaled to controls: 0 for no effect and ±100 for the full control effect. Summed up:
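In the primary qHTS, MIPE compounds were tested at 11 concentrations (0.78 nM to 46 µM) and NPC compounds at 8 (0.59 nM to 46 µM) on TC32 cells for 48 h. CellTiter-Glo luminescence gave viability.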

“And” between values parts separate entries of the source, which are not always exact repeats. Equal values may be shown once. Results filed as inconclusive are left out. Unmarked numbers belong to inactive results. The source made the active and inactive calls. Calls follow the shape of the dose curve; as a rule, active = well fitted curve in the direction sought with a large enough effect; inconclusive = small, poorly fitted or top-dose-only effect, or another doubt; inactive = no such curve, though single readings can be large; an effect the other way counts as inactive or inconclusive. Starred links: 1 amine or outer side, 2 acyl side, 3 side chain; linkers in the order of their positions; H or OH if unused. Positions of bridges follow the written chain, without caps; N, C: chain ends. Non-standard residues stand in square brackets, D forms with d. Residues, ends and D or L forms follow the SMILES beside them. Chains are numbered I, II in the order given. Actinocin(9to1) = Cc1c2oc3c(C)ccc(C(=O)[*:1])c3nc-2c(C(=O)[*:2])c(N)c1=O; NMeV = CN[CH](C(=O)O)C(C)C; Sar = CNCC(=O)O
Potency is read from the fitted curve at half-maximal effect.

In the case of `C#Cc1cccc(Nc2ncnc3cc(OCCOC)c(OCCO)cc23)c1`, the Potency was 8.33 µM (active) in assay [1]; 23.5 µM (active) in assay [2]; 3.72 µM (active) in assay [4]; 5.26 µM (active) in assay [5]; 0.187 µM (active) in assay [6]; 6.85 µM (active) in [7]. Besides, the Potency was 5.26 µM (active) in assay [8]; 5.9 µM (active) in assay [9]; 3.83 µM (active) in assay [10]; 1.87 µM (active) in assay [11]; 0.264 µM (active) in assay [12]. Further, the Potency entry in [3] was “inactive”.

As to `Cn1cnc(=N)c2[nH]cnc21`, the Potency is 0.132 µM (active) in [1]; 10.5 µM (active) in assay [2]; 1.18 µM (active) in assay [4]; 1.48 µM (active) in [5]; 0.187 µM (active) in [6]; 0.0833 µM (active) in assay [13]. The Potency in assay [7] is 1.37 µM (active); in assay [8] it was 0.662 µM (active); in [14] it was 2.35 µM (active); in assay [9] it was 0.743 µM (active); in assay [10] it was 1.92 µM (active); in [11] it was 0.166 µM (active). In assay [12], the Potency was 0.418 µM (active). The Potency entry in assay [3] is “inactive”.

Take `C[C@]12C=CC(=O)N[C@@H]1CC[C@H]1[C@H]3CC[C@@H](C(=O)Nc4cc(C(F)(F)F)ccc4C(F)(F)F)[C@@]3(C)CC[C@@H]12`: the Potency result in assay [1], in assay [2], in [3], in assay [15], in [13] and in [7] was “inactive” each time. Also, the Potency entry in assay [14], in assay [10] and in assay [12] was “inactive” throughout. Moreover, the Potency in assay [5] was 14.8 µM (active); in assay [9], 16.6 µM (active).

On to `CC(C)[C@H](CO)Nc1nc(Nc2cccc(Cl)c2)c2ncn(C(C)C)c2n1`, for which the Potency is 10.5 µM (active) in assay [1]; 10.5 µM (active) and 20.6 µM (active) in assay [2]; 23.5 µM (active) in assay [3]; 18.7 µM (active) in [4]; 16.6 µM (active) in [5]; 14.8 µM (active) in assay [6]. Further, the Potency was 1.32 µM (active) in assay [13]; 21.7 µM (active) in assay [7]; 18.7 µM (active) in assay [8]; 9.35 µM (active) in assay [9]; 21.5 µM (active) in assay [10]; 2.96 µM (active) in assay [11]. The Potency in [12] was 11.8 µM (active).

As for `C[C@@H]1C(=O)O[C@H]2CC34[C@H]5C[C@@H](C(C)(C)C)C36[C@H](OC(=O)[C@@H]6O)O[C@@]4(C(=O)O5)[C@]21O` (some centres not stated), the Potency entry in assay [1], in [2], in [3], in [4], in assay [5] and in assay [6] was “inactive” throughout. The Potency entry in [13], in assay [8] and in [14] was “inactive” each time. The Potency in [12] was 13.2 µM (active).

In the case of `O=C1CSC(=O)N1C(CCc1ccncc1)COc1ccc(-c2cccc([N+](=O)[O-])c2)cc1` (configuration not stated), the Potency in assay [1] is 6.62 µM (active); in assay [4], 7.43 µM (active); in assay [6], 7.43 µM (active); in assay [13], 10.5 µM (active); in [7] it was 15.3 µM (active); in assay [8] it was 18.7 µM (active). Besides, the Potency in assay [12] is 14.8 µM (active). Also, the Potency entry in assay [2], in [3], in [14] and in assay [9] was “inactive” in each case.

As to `C=C[C@@H]1CN2CCC1C[C@H]2[C@H](O)c1ccnc2ccc(OC)cc12` (some centres not stated), the Potency result in [1], in assay [2], in [3], in assay [15], in assay [5] and in [7] was “inactive” throughout. Also, the Potency result in assay [8], in assay [14], in assay [9], in assay [10] and in assay [12] was “inactive” in each case.

For `CCC(C=C[C@@H]1OC(=O)C=C[C@H]1C)=C[C@H](C)CC=CC(C)=C[C@@H](C)C(=O)[C@@H](C)[C@H](O)[C@@H](C)CC(C)=CC(=O)O`, the Potency in assay [1] is 0.0139 µM (active); in [2], 0.196 µM (active); in assay [3], 0.124 µM (active); in assay [15], 0.0777 µM (active); in [13] it was 0.0247 µM (active); in [7], 0.0102 µM (active). Further, the Potency in assay [8] is 0.0247 µM (active); in [10], 0.0403 µM (active); in [11], 0.0277 µM (active). Besides, in [14], the activity change, negative = cytotoxic is 13.2% [at 1.86 µM].

On to `C[C@@]12C(=O)OC(=O)[C@@]1(C)C1CCC2O1`, for which the Potency in assay [1] is 2.64 µM (active); in [2], 5.26 µM (active); in assay [3], 3.72 µM (active); in [4] it was 2.96 µM (active); in assay [5], 2.09 µM (active); in assay [6] it was 4.69 µM (active). Further, the Potency is 2.35 µM (active) in assay [13]; 2.17 µM (active) in assay [7]; 2.35 µM (active) in [8]; 2.96 µM (active) in [9]; 3.83 µM (active) in assay [10]; 1.48 µM (active) in [11]. Also, the Potency in assay [12] is 2.35 µM (active). Besides, the Potency entry in [14] is “inactive”.

Turning to `NC(=O)c1cccc(-c2cccc(OC(=O)NC3CCCCC3)c2)c1`, the Potency result in assay [1], in assay [2], in assay [3], in [4], in assay [13] and in assay [7] was “inactive” each time. The Potency entry in assay [8], in [14], in assay [9], in assay [10], in assay [11] and in [12] was “inactive” in each case.

Turning to `C=C(C)[C@@H]1CC[C@]2(C(=O)O)CC[C@]3(C)[C@H](CC[C@@H]4[C@@]5(C)CC[C@H](O)C(C)(C)[C@@H]5CC[C@]43C)[C@@H]12`, the Potency result in [1], in assay [2], in [3], in assay [15], in assay [7] and in assay [14] was “inactive” each time. Besides, the Potency entry in assay [10], in assay [11] and in assay [12] was “inactive” each time. The Potency in assay [9] is 18.7 µM (active).

In the case of `Cn1cc(C[C@@H](N)C(=O)O)c2ccccc21`, the Potency entry in [1], in assay [2], in assay [3], in assay [4], in [5] and in assay [6] was “inactive” each time. Besides, the Potency entry in [13], in [7], in assay [8], in assay [14], in [9] and in [10] was “inactive” throughout. For the same compound, the Potency result in [11] and in [12] was “inactive” throughout.

Regarding `Cc1c2oc3c(C)ccc(C(=O)NC4C(=O)NC(C(C)C)C(=O)N5CCCC5C(=O)N(C)CC(=O)N(C)C(C(C)C)C(=O)OC4C)c3nc-2c(C(=O)NC2C(=O)NC(C(C)C)C(=O)N3CCCC3C(=O)N(C)CC(=O)N(C)C(C(C)C)C(=O)OC2C)c(N)c1=O` (configuration not stated) (I: TVP[Sar][NMeV] / II: TVP[Sar][NMeV]; ester I:1-I:C, II:1-II:C; linker I:N-II:N via Actinocin(9to1); configuration not given here), the Potency result in assay [1] and in assay [8] was “inactive” in each case. Besides, the Potency was 0.187 µM (active) in assay [2]; 7.43 µM (active) in assay [3]; 0.523 µM (active) in [15]; 0.001 µM (active) in assay [13]; 0.001 µM (active) in assay [7]; 0.001 µM (active) in assay [14]. In addition, the Potency in assay [9] and in assay [10] was 0.001 µM (active) throughout.
